Several values for one entry are separate records, joined by “and”; a condition that tells them apart may be missing. Equal values may be shown once. About 4,000 (25%) of roughly 16,000 compounds were called active. Inconclusive results (about 26%) are left out. Calls follow the shape of the dose curve; as a rule, active = well fitted curve in the direction sought with a large enough effect; inconclusive = small, poorly fitted or top-dose-only effect, or effect the other way; inactive = no such curve, though single readings can be large or run the other way. Only a sample is shown. The source holds several records for some structures; these can differ, active in one and inactive in another.

In general, AC50 refers to the concentration at which the activity in the assay is half-maximal.
% is scaled to controls: 0 for no effect and ±100 for the full control effect.

Chain of Cytochrome P450 2C9 (Homo sapiens) (P11712 whole entry, looked up): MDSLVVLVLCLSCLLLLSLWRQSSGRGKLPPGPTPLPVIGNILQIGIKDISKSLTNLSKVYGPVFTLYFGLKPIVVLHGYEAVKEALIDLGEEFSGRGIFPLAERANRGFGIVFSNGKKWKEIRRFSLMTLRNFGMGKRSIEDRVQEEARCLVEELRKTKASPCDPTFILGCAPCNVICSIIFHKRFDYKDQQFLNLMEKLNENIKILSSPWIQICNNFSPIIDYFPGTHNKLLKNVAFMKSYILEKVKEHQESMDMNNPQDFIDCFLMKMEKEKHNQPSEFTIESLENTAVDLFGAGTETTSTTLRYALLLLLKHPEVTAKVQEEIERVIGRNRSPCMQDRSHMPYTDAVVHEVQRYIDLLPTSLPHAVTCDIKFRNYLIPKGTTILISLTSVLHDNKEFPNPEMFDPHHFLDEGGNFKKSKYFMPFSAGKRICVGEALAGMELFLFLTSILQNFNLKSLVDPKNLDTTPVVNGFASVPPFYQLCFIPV

This assay concerns the target Cytochrome P450 2C9 (Homo sapiens) (UniProt P11712). Briefly: Cytochrome panel assay with activity outcomes. The conditions noted are these: recombinant CYP, pro-luciferin dealkylation, luminescence, p450-cyp2c9; series mostly up to 57.1 µM.
Take `O=P(O)(O)CCP(=O)(O)O`: the activity, negative = inhibition was -4.93% [at 11.4 µM] (inactive).

Turning to `c1ccc(N2CC3(CCNCC3)C2)cc1`, the activity, negative = inhibition entry is “inactive”.

For `C[C@@]12CC[C@H]3[C@@H](CC=C4C[C@H](OS(=O)(=O)O)CC[C@]43C)[C@H]1CCC2=O`, the activity, negative = inhibition entry was “inactive”.

As for `CNC[C@H](O)c1ccc(O)c(OC)c1`, the activity, negative = inhibition is -14.4% [at 25.6 µM] (inactive).

For the molecule `COc1c2c(cc3c1OCO3)CCN(C)C2`, the activity, negative = inhibition entry was “inactive”.

Turning to `C[C@]12N[C@@H](Cc3ccccc31)c1ccccc12`, the activity, negative = inhibition result is “inactive”.

As for `COC1=CC(=O)O[C@@H](/C=C\c2ccccc2)C1`, the activity, negative = inhibition entry is “inactive”.

Regarding `c1ccc2cc(CC3=NCCN3)ccc2c1`, the activity, negative = inhibition entry is “inactive”.

Turning to `CCCC(CCC)C(=O)O`, the activity, negative = inhibition entry was “inactive”.

`N[C@@H](Cc1ccccc1)P(=O)(O)O`: the activity, negative = inhibition is -8.88% [at 11.4 µM] (inactive).

`COc1cc(C[C@H](C)N)c(OC)cc1I`: the activity, negative = inhibition entry is “inactive”.

As to `O=c1c2ccccc2c2ccccc2c(=O)n1-c1cc2c3ccccc3ccc2c2ccccc12`, the AC50 is 0.316 µM (active).

Regarding `O=C(CCCN1CCC2(CC1)C(=O)NCN2c1ccccc1)c1ccc(F)cc1`, the activity, negative = inhibition result was “inactive”.

With `c1ccc2sc(C3(N4CCCCC4)CCCCC3)cc2c1`, the activity, negative = inhibition result was “inactive”.

For `CCOC(=O)c1cncn1[C@H](C)c1ccccc1`, the activity, negative = inhibition result is “inactive”.

In the case of `O=C(Oc1ccccc1)N1CCC2(CCN(Cc3ccccc3)CC2)CC1`, the activity, negative = inhibition entry was “inactive”.

As to `NC(=O)CN1C[C@@H](O)CC1=O`, the activity, negative = inhibition entry is “inactive”.

With `OCc1cnc[nH]1`, the activity, negative = inhibition result was “inactive”.

Consider `C[N+]1(C)[C@@H]2CC[C@H]1CC(OC(=O)c1c[nH]c3ccccc13)C2` (stereo not given in full), for which the activity, negative = inhibition result is “inactive”.

Regarding `O=C(Oc1ccccc1)N1CCC2(CCN(Cc3ccncc3)CC2)CC1`, the AC50 is 3.98 µM (active).

Consider `CC(C)CCn1c(N)c(C(=O)NCc2cccs2)c2nc3ccccc3nc21`, for which the AC50 is 10 µM (active).

As to `C[C@@]12CCC(=O)C=C1C=C[C@H]1[C@H]3CC[C@](O)(CCC(=O)O)[C@]3(C)CC[C@@H]12`, the activity, negative = inhibition result was “inactive”.

With `Cc1nc(N)sc1CCN`, the activity, negative = inhibition result is “inactive”.

With `O=C1N[C@@]2(CN3CCC2CC3)C(=O)N1CN(Cc1ccccc1)c1ccccc1`, the activity, negative = inhibition was -7.38% [at 11.4 µM] (inactive).

As to `CCCc1cc2c(n1CCO)C(C)C1CN(C(=O)c3ccccc3)C(C)(C(=O)OC)C21` (stereo not given), the AC50 was 12.6 µM (active).

As to `Cc1cc(C)c(C#N)c(SCC(=O)c2ccc(Cl)cc2Cl)n1`, the concentration at half-maximal activity (AC50) was 5.01 µM (active).

On to `O=C(CN1CCCCC1)Nc1ccc(Br)cc1C(=O)c1ccccc1Cl`, for which the AC50 is 8.91 µM (active).

As for `O=[N+]([O-])c1ccc2nc(N3CCNCC3)ccc2c1`, the activity, negative = inhibition entry is “inactive”.

Take `CCCN1CC[C@@H]2c3cc(O)ccc3CC[C@H]21`: the activity, negative = inhibition result is “inactive”.

`O=c1cccc2n1CC1CNC[C@H]2C1`: the activity, negative = inhibition entry is “inactive”.

Turning to `N#Cc1ccc(CN2CCC3(CC2)CCN(C(=O)Oc2ccccc2)CC3)cc1`, the activity, negative = inhibition result is “inactive”.

As for `COc1ccc2[nH]c3c(c2c1)CCNC3`, the activity, negative = inhibition entry is “inactive”.

On to `COc1ccc(C(=O)c2c(C)n(CCN3CCOCC3)c3cc(I)ccc23)cc1`, for which the activity, negative = inhibition result was “inactive”.

As to `C=C1[C@@H]2C[C@@]3([C@H]1O)[C@H]1C[C@@H]4[C@@]5(C)CC[C@H](O)[C@]4([C@H]1N(CC)C5)[C@H]3C[C@H]2O`, the activity, negative = inhibition entry was “inactive”.

As to `Cn1cccc1CNCCc1ccccc1`, the activity, negative = inhibition entry was “inactive”.

As to `CC(=O)OCC1=C(C(=O)O)N2C(=O)[C@@H](N)[C@@H]2SC1`, the activity, negative = inhibition result was “inactive”.

Consider `C[C@H](Br)CN(C[C@H](C)Br)c1ccc2c(c1)Cc1ccccc1-2`, for which the AC50 is 3.16 µM (active).

For the molecule `CNCCc1c[nH]c2ccc(O)cc12`, the activity, negative = inhibition entry was “inactive”.

On to `COc1ccc2c(c1)CCC1[C@@H]2CCC2(C)[C@@H](NCCCCCCN3C(=O)C=CC3=O)CC[C@@H]12` (stereo not given in full), for which the activity, negative = inhibition result was “inactive”.

For `CCC1C(=O)OCC1Cc1cncn1C` (stereo not given), the AC50 is 15.8 µM (active).

Consider `C=C[C@H]1CN2CC[C@@H]1C[C@H]2[C@@H](O)c1ccnc2ccccc12`, for which the activity, negative = inhibition result is “inactive”.

As to `CS(=O)c1ccc(-c2nc(-c3ccc(F)cc3)c(-c3ccncc3)[nH]2)cc1` (stereo not given), the AC50 entry is “inactive and 2 µM (active)”.

As for `COc1cc2c3cc1Oc1c(O)c(OC)cc4c1[C@@H](Cc1ccc(cc1)Oc1cc(ccc1O)C[C@H]3N(C)CC2)N(C)CC4`, the activity, negative = inhibition was 2.87% [at 11.4 µM] (inactive).

Regarding `CC(C)CNC(=S)NC1CC2CCCC(C1)N2Cc1ccco1` (stereo not given), the AC50 is 2.82 µM (active).

Consider `C[C@H](N)Cc1c[nH]c2ccc(OCc3cccs3)cc12`, for which the activity, negative = inhibition entry was “inactive”.

Take `CNC[C@H](O)c1ccc(OC(=O)C(C)(C)C)c(OC(=O)C(C)(C)C)c1`: the activity, negative = inhibition entry was “inactive”.

Regarding `O=C(Nc1cccc(C(F)(F)F)c1)c1cccn(Cc2ccc3c(c2)OC(F)(F)O3)c1=O`, the AC50 was 3.16 µM (active).

Turning to `C#CCN[C@@H](C)Cc1ccccc1`, the activity, negative = inhibition result is “inactive”.

`O=C(c1cc2cc3ccc(Cl)cc3nc2o1)N1CCC2(CC1)OCCO2`: the activity, negative = inhibition entry is “inactive”.

For the molecule `Cc1cccc([C@H](C)c2cnc[nH]2)c1C`, the AC50 is 0.2 µM (active).

`CC[n+]1c(/C=C/N(C)c2ccccc2)sc2ccc(Cl)cc21`: the activity, negative = inhibition result was “inactive”.

`CN(C)CC/C=C1\c2ccccc2Sc2ccc(Cl)cc21`: the activity, negative = inhibition is 7.34% [at 11.4 µM] (inactive).

As for `C[C@H](c1ccccc1)N1CCN([C@@H](C)c2ccccc2)CC1`, the activity, negative = inhibition was 5.45% [at 11.4 µM] (inactive).

As to `N[C@H](CP(=O)(O)O)C(=O)O`, the activity, negative = inhibition entry was “inactive”.

Consider `CCCC[N+]1(C)[C@@H]2CC(OC(=O)[C@@H](CO)c3ccccc3)C[C@H]1[C@H]1O[C@H]12` (stereo not given in full), for which the activity, negative = inhibition result is “inactive”.

For the molecule `CC(C)(C)c1cc(C=C(C#N)C#N)cc(C(C)(C)C)c1O`, the AC50 was 0.0316 µM (active).

For `NCCc1ccc(S(=O)(=O)O)cc1[N+](=O)[O-]`, the activity, negative = inhibition was 8.12% [at 11.4 µM] (inactive).

Regarding `Cn1c[n+](C)cc1C(O)c1ccccc1` (stereo not given), the activity, negative = inhibition result is “inactive”.

With `C[N+](C)(C)CC#CCN1CCCC1=O`, the activity, negative = inhibition entry was “inactive”.

Turning to `O=[N+]([O-])c1ccc(S(=O)(=O)Cc2ccccc2)c([N+](=O)[O-])c1`, the AC50 was 3.16 µM (active).

Take `CC(C)(C)C(=O)CP(=O)(O)O`: the activity, negative = inhibition was 9.42% [at 11.4 µM] (inactive).

In the case of `CO[C@@H](C)[C@](O)(C(=O)OCC1=CCN2CC[C@@H](O)[C@H]12)C(C)C`, the activity, negative = inhibition entry is “inactive”.

Take `CCC1(C)CC(=O)NC(=O)C1`: the activity, negative = inhibition entry was “inactive”.

Turning to `c1csc(CN2CCC3(CCNCC3)CC2)n1`, the activity, negative = inhibition result is “inactive”.

On to `O=C(O)C[O][Sb][O]CC(=O)O`, for which the activity, negative = inhibition was 3.17% [at 11.4 µM] (inactive).

In the case of `O=[N+]([O-])c1cc(O)c(O)c([N+](=O)[O-])c1`, the AC50 is 0.794 µM (active).

Consider `C=C(C)c1ccccc1` (tested in a mixture with another compound), for which the activity, negative = inhibition is -0.349% [at 11.4 µM] (inactive).

In the case of `OC(c1ccccc1)(c1ccccc1)C1CCNCC1`, the activity, negative = inhibition entry is “inactive”.

As for `c1ccc([C@H]2CNCc3ccccc32)cc1`, the activity, negative = inhibition result is “inactive”.

In the case of `CN1[C@H]2CC(=O)C[C@@H]1[C@@H](O)C2`, the activity, negative = inhibition was -10.5% [at 25.6 µM] (inactive).

Regarding `CCOC(=O)C1=C(C)OC(N)=C(C#N)C12C(=O)N(C)c1ccccc12` (stereo not given), the activity, negative = inhibition result was “inactive”.

As for `COc1cc2c(cc1OC)[C@H](C)NCC2`, the activity, negative = inhibition result is “inactive”.

`C[C@H](CC(C#N)(c1ccccc1)c1ccccc1)N1CCCCC1`: the activity, negative = inhibition is 6.88% [at 11.4 µM] (inactive).

`CC(=O)O[C@H]1C[C@@H](O[C@@H]2[C@H](C)O[C@H](O[C@@H]3[C@H](C)O[C@H](O[C@@H]4CC[C@@]5(C)[C@@H](CC[C@]6(C)[C@]5(C)C[C@H](O)[C@]5(C)[C@@H](C7=CC(=O)OC7)CC[C@@]56O)C4)C[C@@H]3O)C[C@@H]2O)O[C@@H](C)[C@H]1O[C@H]1O[C@@H](CO)[C@@H](O)[C@@H](O)[C@@H]1O`: the activity, negative = inhibition was 0.428% [at 25.6 µM] (inactive).

For `NC[C@H](O)c1cc(O)c(O)cc1F`, the activity, negative = inhibition result is “inactive”.

Consider `C[N+]1([O-])[C@@H]2CC[C@H]1CC(OC(=O)[C@@H](CO)c1ccccc1)C2` (stereo not given in full), for which the activity, negative = inhibition result was “inactive”.

In the case of `CCOc1ccc2c(c1)C(C)=CC(C)(C)N2`, the AC50 was 2 µM (active).

`COc1cc2cc(c1Cl)N(C)C(=O)C[C@H](OC(=O)C(C)C)[C@]1(C)O[C@@H]1[C@@H](C)[C@H]1C[C@](O)(NC(=O)O1)[C@@H](OC)/C=C\C=C(\C)C2`: the activity, negative = inhibition is 8.76% [at 11.4 µM] (inactive).

As for `Nc1nc(N)c(N=Nc2ccc([As](=O)(O)O)cc2)c(=O)[nH]1`, the activity, negative = inhibition was 3.51% [at 11.4 µM] (inactive).

On to `CC(=O)C1=C(O)[C@@H]2[C@@H]3c4c[nH]c5cccc(c45)C[C@@H]3C(C)(C)N2C1=O`, for which the AC50 is 31.6 µM (active).

On to `C=C(CC1(C(C)NP(=O)(c2ccccc2)c2ccccc2)CC1)c1ccccc1` (stereo not given), for which the AC50 is 7.94 µM (active).

Turning to `C=CCN1CCC2(C)c3cc(O)ccc3C[C@H]1[C@H]2C`, the activity, negative = inhibition result is “inactive”.

In the case of `c1cc(CN2CCC3(CCNCC3)CC2)ccn1`, the activity, negative = inhibition result is “inactive”.

Turning to `C[C@@]12CC[C@H](O)C[C@@H]1CC[C@H]1[C@H]2CC[C@@]2(C)[C@@H](C3=CC(=O)OC3)CC[C@]12O`, the activity, negative = inhibition result was “inactive”.

Consider `CC[C@]1(OC(=O)CN)C(=O)OCc2c1cc1n(c2=O)Cc2cc3ccccc3nc2-1`, for which the activity, negative = inhibition was 6.92% [at 11.4 µM] (inactive).

Regarding `Nc1ccc(CCN2CCN(c3cccc(C(F)(F)F)c3)CC2)cc1`, the activity, negative = inhibition result was “inactive”.

Consider `CNC(=O)Oc1ccc2c(c1)[C@@]1(C)CCN(C)[C@@H]1N2C`, for which the activity, negative = inhibition result was “inactive”.

`Cc1cc(C)nc(NC2=NCCS2)n1`: the activity, negative = inhibition entry was “inactive”.

Take `CC(C)C(=O)CP(=O)(O)O`: the activity, negative = inhibition was 13.2% [at 11.4 µM] (inactive).

As for `C[C@H](NC(C)(C)C)C(=O)c1cccc(Cl)c1`, the activity, negative = inhibition result is “inactive”.

Take `CNCCCc1ccccc1`: the activity, negative = inhibition entry is “inactive”.

As for `C=CCn1c(O)c(C(C)=NCCCN2CCOCC2)c(=O)[nH]c1=O`, the activity, negative = inhibition result is “inactive”.

On to `O=C1C2CCN(CC2)C1(CO)CO`, for which the AC50 was 0.0631 µM (active) and the activity, negative = inhibition was -2.93% [at 11.4 µM] (inactive).

Regarding `S=P(C1CCCCC1)(C1CCCCC1)[C@H](c1cccnc1)N1CCCC1`, the activity, negative = inhibition is -6.57% [at 11.4 µM] (inactive).
